From PubChem BioAssay (NCI) come the findings set out here.

Compounds without any hit were thinned out: in the full panel of roughly 83,000, 20% have a hit.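 The test compound was applied at a single concentration to cells in 96-well plates for 48 hours, and percent growth was recorded.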 Unmarked numbers belong to inactive results. Activity calls are given as the source filed them. Rule for the calls: active = growth percent below 10; inactive = the rest.

Some test systems named below: NCI-H23 lung; NCI-H226 lung; NCI-H322M lung; HOP-62 NSCLC; NCI-H460 lung; HOP-92 NSCLC; NCI-H522 lung; A549/ATCC NSCLC; 786-0 renal; COLO 205 colon; DU-145 prostate; K-562 leukemia; MALME-3M melanoma; MDA-MB-231 breast; RXF 393 renal; SF-268 CNS; SF-295 CNS; SF-539 CNS; UACC-257 melanoma; M14 melanoma.
Test in all cases: NCI-60 one-dose screen, 48 h (100 = growth as untreated, 0 = no growth, -100 = all killed)
Holding throughout (conditions): 10 µM unless noted

For the compound `C#CCOc1cccc(-c2ncc3cc(NC(=O)CCl)ccc3n2)c1`, the growth was -13.8% (active) with NCI-H23 lung; 2.41% (active) in the experiment on NCI-H226 lung; 69.4% in the experiment with NCI-H322M lung; -5.99% (active) in the experiment on HOP-62 NSCLC; 27.8% in the experiment on NCI-H460 lung; 14.2% in the experiment with HOP-92 NSCLC. Besides, the growth in the experiment with NCI-H522 lung is -72.2% (active); in the experiment with A549/ATCC NSCLC, 73.4%; in the experiment on 786-0 renal, -81.4% (active); in the experiment on COLO 205 colon, -77.7% (active); in the experiment on DU-145 prostate it was -73.1% (active); with K-562 leukemia it was 2.16% (active). The growth is -69% (active) with MALME-3M melanoma; -10.3% (active) in the experiment with MDA-MB-231 breast; -86.3% (active) in the experiment on RXF 393 renal; -41.8% (active) in the experiment with SF-268 CNS; 69.4% in the experiment with SF-295 CNS; -25.9% (active) with SF-539 CNS. For the same compound, the growth with UACC-257 melanoma was 62%; with M14 melanoma, -45.9% (active).
For `O=C(O)c1cn(C2CC2)c2cc(N3CCN(C(=O)N/N=C/c4ccccc4)CC3)c(F)cc2c1=O`, the growth is 97.1% in the experiment on NCI-H23 lung; 88% with NCI-H226 lung; 100% in the experiment with NCI-H322M lung; 107% with HOP-62 NSCLC; 109% in the experiment on NCI-H460 lung; 89% in the experiment with HOP-92 NSCLC. Moreover, the growth was 78% in the experiment on NCI-H522 lung; 106% with A549/ATCC NSCLC; 93.6% in the experiment with 786-0 renal; 114% in the experiment with COLO 205 colon; 104% in the experiment on DU-145 prostate; 89.1% with K-562 leukemia. Further, the growth with MALME-3M melanoma is 92.9%; in the experiment on MDA-MB-231 breast it was 120%; in the experiment on RXF 393 renal, 104%; in the experiment with SF-268 CNS, 96.8%; in the experiment with SF-295 CNS, 106%; in the experiment with SF-539 CNS, 110%. Besides, the growth in the experiment on UACC-257 melanoma was 89.3%; in the experiment with M14 melanoma, 108%.
Regarding `Cc1c2cc[nH]c(=O)c2c(C)c2c1[nH]c1ccc(OC(=O)c3ccccc3)cc12`, the growth is 24.4% with NCI-H23 lung; 38.5% with NCI-H226 lung; 40.8% with NCI-H322M lung; 18.7% in the experiment with HOP-62 NSCLC; 1.23% (active) with NCI-H460 lung; 40.9% with HOP-92 NSCLC. Further, the growth was 26.9% with NCI-H522 lung; 6.49% (active) in the experiment with A549/ATCC NSCLC; 44.9% with 786-0 renal; 34% with DU-145 prostate; 36.2% in the experiment with K-562 leukemia; 20% with MALME-3M melanoma. For the same compound, the growth with MDA-MB-231 breast is 34%; in the experiment on RXF 393 renal, 37.4%; with SF-268 CNS, 40%; in the experiment with SF-295 CNS it was 31.6%; in the experiment on SF-539 CNS, 17.1%; in the experiment with UACC-257 melanoma, 11.2%. Further, in the experiment with M14 melanoma, the growth was 33.7%.
`N#Cc1c(N2CCOCC2)nc(=S)[nH]c1-c1ccccc1`: the growth in the experiment on NCI-H23 lung was 87.6%; with NCI-H226 lung, 72.5%; in the experiment on NCI-H322M lung, 76.4%; with HOP-62 NSCLC it was 51.3%; with NCI-H460 lung, 68.9%; in the experiment with HOP-92 NSCLC, -7.41% (active). In addition, the growth in the experiment on NCI-H522 lung is 59.6%; in the experiment with A549/ATCC NSCLC it was 85.6%; in the experiment with 786-0 renal, 82.9%; in the experiment with COLO 205 colon, 77.3%; with DU-145 prostate, 87.6%; in the experiment with K-562 leukemia it was 93.4%. In addition, the growth in the experiment on MALME-3M melanoma is -3.74% (active); in the experiment on MDA-MB-231 breast, 73.1%; in the experiment on RXF 393 renal, 70.8%; in the experiment on SF-268 CNS, 87.3%; with SF-295 CNS it was 54.5%; in the experiment on SF-539 CNS, 91.3%. In addition, the growth in the experiment on UACC-257 melanoma was 91.8%; in the experiment with M14 melanoma it was 80.2%.
As for `Nc1nc(C(=O)N/N=C/c2ccc(N3CCOCC3)cc2)nn1-c1ccc(S(N)(=O)=O)cc1`, the growth in the experiment on NCI-H23 lung is 100%; in the experiment with NCI-H226 lung, 96.7%; with NCI-H322M lung, 106%; in the experiment on HOP-62 NSCLC it was 103%; with NCI-H460 lung, 110%; in the experiment with HOP-92 NSCLC, 97.7%. In addition, the growth with NCI-H522 lung was 101%; in the experiment with A549/ATCC NSCLC, 100%; with 786-0 renal, 95.7%; with COLO 205 colon, 120%; in the experiment on DU-145 prostate, 105%; with K-562 leukemia, 94%. Moreover, the growth in the experiment with MALME-3M melanoma is 107%; in the experiment with MDA-MB-231 breast, 115%; with RXF 393 renal it was 108%; in the experiment on SF-268 CNS, 99%; in the experiment on SF-295 CNS, 104%; in the experiment with SF-539 CNS, 105%. Moreover, the results for the growth with UACC-257 melanoma and with M14 melanoma were 107% and 103%, respectively.
As to `COc1cc2cc(Oc3ccc(NC(=O)Nc4ccccc4)cc3)c(C)nc2cc1OCCN1CCCCC1`, the growth is 96.5% in the experiment with NCI-H23 lung; 99.8% with NCI-H226 lung; 114% with NCI-H322M lung; 94.9% with HOP-62 NSCLC; 33% in the experiment with NCI-H460 lung; 55.7% with HOP-92 NSCLC. The growth with NCI-H522 lung is 106%; in the experiment on A549/ATCC NSCLC, 78.6%; in the experiment on 786-0 renal it was 68.3%; in the experiment with COLO 205 colon, 69.3%; in the experiment on DU-145 prostate, 89.6%; with K-562 leukemia, -45.6% (active). Moreover, the growth with MALME-3M melanoma was -75% (active); with MDA-MB-231 breast, 85.7%; in the experiment on RXF 393 renal, 53.5%; in the experiment on SF-268 CNS it was 83.5%; in the experiment on SF-295 CNS it was 100%; in the experiment on SF-539 CNS, -80.4% (active). Further, the growth in the experiment with UACC-257 melanoma was 84%; with M14 melanoma, -90.1% (active).
Consider `NC(=O)c1ccc(NC(=O)c2oc3ccccc3c2-c2cnn(-c3ccccc3)c2)cc1`, for which the growth in the experiment with NCI-H23 lung is -21.9% [50 µM] (active); in the experiment on NCI-H226 lung, 13.9% [50 µM]; in the experiment with NCI-H322M lung, 23.7% [50 µM]; with HOP-62 NSCLC, 5.91% [50 µM] (active); with NCI-H460 lung, 5.78% [50 µM] (active); with HOP-92 NSCLC it was -27.3% [50 µM] (active). In addition, the growth with NCI-H522 lung was 21.4% [50 µM]; in the experiment with A549/ATCC NSCLC it was 8.08% [50 µM] (active); in the experiment on 786-0 renal, -26.8% [50 µM] (active); with DU-145 prostate it was 7.15% [50 µM] (active); in the experiment with K-562 leukemia it was 46% [50 µM]; in the experiment with MALME-3M melanoma it was -7.76% [50 µM] (active). In addition, the growth was -68% [50 µM] (active) with MDA-MB-231 breast; -29.1% [50 µM] (active) in the experiment on RXF 393 renal; 27.4% [50 µM] in the experiment with SF-268 CNS; 15.6% [50 µM] with SF-295 CNS; -21.7% [50 µM] (active) in the experiment with SF-539 CNS; 47.3% [50 µM] in the experiment on UACC-257 melanoma. For the same compound, the growth with M14 melanoma was -0.698% [50 µM] (active).
